We go through 26 molecules from PubChem BioAssay (Tox21).

Where “and” joins values, the source holds several entries; their conditions need not be identical. Equal values may be shown once. Inconclusive results are not listed. A structure can be active in one record and inactive in another. Calls of active or inactive are those of the source. Unless noted, the call rests on the fitted dose curve; in most records, active means well fitted curve in the direction sought with a large enough effect in the repeat runs; inconclusive means weak or mixed curves; inactive means no such curve, though single readings can be large; an effect the other way counts as inactive or inconclusive.

Assay [1] can be described thus: qHTS assay to identify small molecule antagonists of the estrogen receptor alpha (ER-alpha) signaling pathway using the BG1 cell line in the presence of 0.1 nM 17-beta-estradiol - cell viability counter screen (AID 1259241). Further: nearly all actives have a fitted effect of over 40% in size. The method, boiled down: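 VM7Luc4E2 cells (endogenous ER-alpha, 4×ERE-luciferase), hormone-starved 5 days in charcoal-stripped FBS, were treated with compounds plus 0.1 nM 17beta-estradiol for 22 hr at 37C; viability read in same wells as CellTiter-Fluor live-cell protease fluorescence.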
In general terms: Quantitative high-throughput screening tests each substance at several concentrations.

Assay [2] in a line: qHTS assay to identify small molecule antagonists of the androgen receptor (AR) signaling pathway using the MDA cell line in the presence of 0.5 nM R1881 - cell viability counter screen (AID 1259242). Further: nearly all actives have a fitted effect of over 45% in size. The method, boiled down: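 Steps: plate MDA-kb2 cells, rest 5 hr at 37C without CO2; pin in compounds in DMSO; add R1881 to 0.5 nM final; incubate 16 hr; add CellTiter-Fluor, 30 min; read fluorescence.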

Assay [3] can be described thus: qHTS assay to identify small molecule HDAC inhibitors (AID 1259364). Further: potency means the concentration at half of the fitted maximal effect.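 Further: wild-type HCT-116 cells with endogenous class I/II HDAC activity; nearly all actives have a fitted effect of over 45% in size.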 On activity change, negative = inhibition: top concentration of the series differs between compounds. The method, boiled down: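 Cells (HCT-116, wild type) are seeded at 1,500 per well, incubated overnight, treated with compound in DMSO for 2 hr, then developed with HDAC-Glo I/II reagent for 30 min at room temperature.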
A short description of assay [4]: qHTS assay to identify small molecule HDAC inhibitors - cell viability counter screen (AID 1259365). Further: series mostly up to about 92 µM; nearly all actives have a fitted effect of over 50% in size. The method, boiled down:
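Wild-type HCT-116 cells were seeded at 1,500 per well, incubated overnight at 37 C, then exposed to compounds in DMSO for 2hr. Viability was read by CellTiter-Glo luminescence after 30min at room temperature.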

Assay [5] is described as follows: qHTS assay to identify small molecule antagonists of the sonic hedgehog signaling (Shh) pathway - cell viability counter screen (AID 1259367). Further: nearly all actives have a fitted effect of over 55% in size. Further: potency means the concentration at half of the fitted maximal effect. The gist of the method:
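Conditioned medium drove Shh signaling in 3T3 Gli1-Luc cells exposed to compounds at 37C and 5% CO2. Viability was determined from CellTiter-Fluor fluorescence, with reagent incubated 1 hr after 23 hr of treatment.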

Assay [6] in a line: qHTS assay to identify small molecule agonists of the sonic hedgehog signaling (Shh) pathway (AID 1259368; calls by dose curve; further: nearly all actives have a fitted effect of over 15% in size; further: potency means the concentration at half of the fitted maximal effect; on activity change: series mostly up to about 92 µM). The gist of the method:
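Cells of a mouse NIH/3T3 clone stably expressing luciferase under the Gli1 transcriptional response element are exposed to test chemicals for 24 hr at 37 C. Pathway activation is detected as a rise in luminescence.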

Assay [7] can be described thus: qHTS assay to identify small molecule agonists of the sonic hedgehog signaling (Shh) pathway - cell viability counter screen (AID 1259366). Further: nearly all actives have a fitted effect of over 50% in size. Further: potency means the concentration at half of the fitted maximal effect. The gist of the method:
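NIH/3T3-derived 3T3 Gli1-Luc cells (stable Gli1-responsive firefly luciferase reporter) were seeded, rested 4 hr at 37 C/5% CO2, then exposed to compounds in DMSO for 24 hr; viability was read by CellTiter-Fluor fluorescence in the same wells.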

The target in assay [8] is Estrogen receptor (Homo sapiens) (UniProt P03372). Nature of the assay: qHTS assay to identify small molecule antagonists of the estrogen receptor alpha (ER-alpha) signaling pathway using the BG1 cell line in the presence of 0.1 nM 17-beta-estradiol (AID 1259244). Further: nearly all actives have a fitted effect of over 50% in size. Further: potency means the concentration at half of the fitted maximal effect. The gist of the method: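 Antagonist mode: compounds in DMSO are pinned onto VM7Luc4E2 reporter cells, 0.1 nM final 17beta-estradiol is added, and after 22 h at 37C luciferase luminescence is measured with ONE-Glo.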

A short description of assay [9]: qHTS assay to identify small molecule phospholipidosis (PLD) inducers (AID 1259344; active means well fitted curve in the direction sought with a large enough effect; an effect the other way counts as inactive or inconclusive; further: potency means the concentration at half of the fitted maximal effect). The gist of the method:
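After 4 h attachment on collagen I, HepG2 cells were dosed with compound alongside LipidTOX Red, kept 24 h at 37 C, fixed, and imaged for lamellar phospholipid pits.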

Assay [10] concerns the target Androgen receptor (Homo sapiens) (UniProt P10275). Nature of the assay: qHTS assay to identify small molecule antagonists of the androgen receptor (AR) signaling pathway using the MDA cell line in the presence of 0.5 nM R1881 (AID 1259243). Further: nearly all actives have a fitted effect of over 50% in size. Further: potency means the concentration at half of the fitted maximal effect. The method, boiled down:
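Stably transfected MDA-kb2 cells express luciferase from an MMTV promoter bearing both AR and GR response elements. Compounds plus 0.5 nM R1881 (final) were incubated 16 hr at 37C without CO2, then luminescence measured.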
On the % scale 0 is the no-effect control and ±100 the full control effect.

Chain of Androgen receptor (Homo sapiens) (P10275 whole entry, looked up): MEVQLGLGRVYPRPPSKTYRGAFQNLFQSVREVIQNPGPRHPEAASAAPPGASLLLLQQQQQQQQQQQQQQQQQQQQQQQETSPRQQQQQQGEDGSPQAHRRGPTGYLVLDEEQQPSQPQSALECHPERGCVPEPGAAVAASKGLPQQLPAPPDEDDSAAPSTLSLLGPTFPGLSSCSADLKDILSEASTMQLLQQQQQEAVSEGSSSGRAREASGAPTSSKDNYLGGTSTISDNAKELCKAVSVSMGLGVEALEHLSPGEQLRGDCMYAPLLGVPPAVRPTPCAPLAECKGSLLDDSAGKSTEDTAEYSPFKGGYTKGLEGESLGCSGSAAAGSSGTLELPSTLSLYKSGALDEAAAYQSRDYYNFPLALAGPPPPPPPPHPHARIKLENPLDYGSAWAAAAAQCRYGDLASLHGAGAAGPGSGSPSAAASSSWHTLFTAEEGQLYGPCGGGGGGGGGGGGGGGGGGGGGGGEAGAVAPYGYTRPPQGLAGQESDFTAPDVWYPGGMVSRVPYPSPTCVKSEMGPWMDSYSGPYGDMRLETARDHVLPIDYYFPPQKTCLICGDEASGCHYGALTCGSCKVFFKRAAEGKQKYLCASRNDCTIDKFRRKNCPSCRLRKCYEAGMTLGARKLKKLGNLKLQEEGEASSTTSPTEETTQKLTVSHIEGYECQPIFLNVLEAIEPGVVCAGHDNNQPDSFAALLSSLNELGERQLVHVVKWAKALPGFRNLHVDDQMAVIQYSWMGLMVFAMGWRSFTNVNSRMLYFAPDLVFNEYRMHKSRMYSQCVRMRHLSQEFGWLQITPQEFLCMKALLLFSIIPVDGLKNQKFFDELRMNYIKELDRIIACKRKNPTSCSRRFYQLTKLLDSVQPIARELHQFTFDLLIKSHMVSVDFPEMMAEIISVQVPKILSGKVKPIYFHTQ
Chain of Estrogen receptor (Homo sapiens) (P03372 whole entry, looked up): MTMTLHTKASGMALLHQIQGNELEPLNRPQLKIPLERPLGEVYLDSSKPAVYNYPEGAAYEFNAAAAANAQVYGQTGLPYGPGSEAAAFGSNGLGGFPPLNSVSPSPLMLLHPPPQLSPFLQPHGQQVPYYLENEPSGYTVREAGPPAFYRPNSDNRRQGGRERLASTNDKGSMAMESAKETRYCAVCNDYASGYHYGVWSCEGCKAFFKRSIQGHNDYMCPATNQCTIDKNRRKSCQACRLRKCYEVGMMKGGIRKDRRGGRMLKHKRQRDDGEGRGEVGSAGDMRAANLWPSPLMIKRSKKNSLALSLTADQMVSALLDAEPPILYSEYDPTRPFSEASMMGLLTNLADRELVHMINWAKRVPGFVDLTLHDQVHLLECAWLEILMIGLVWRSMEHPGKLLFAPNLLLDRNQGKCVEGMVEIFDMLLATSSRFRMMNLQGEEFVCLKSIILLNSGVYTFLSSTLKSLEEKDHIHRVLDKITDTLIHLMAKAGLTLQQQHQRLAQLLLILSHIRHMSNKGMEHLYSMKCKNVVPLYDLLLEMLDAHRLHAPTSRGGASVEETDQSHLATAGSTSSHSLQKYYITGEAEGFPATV

As for `Oc1cc(Cl)cc(Cl)c1Cl`, the Potency entry in assay [1], in assay [2], in [3], in assay [4], in assay [5] and in assay [6] was “inactive” in each case.

With `Fc1ccc(C(c2ccc(F)cc2)N2CCNCC2)cc1`, the Potency entry in assay [1], in assay [2], in [3], in assay [4] and in assay [6] was “inactive” each time.

With `COC(=O)c1ccccc1OC`, the Potency result in assay [1], in assay [2], in [4], in assay [7], in assay [5] and in assay [6] was “inactive” in each case.

On to `CC[C@H](C)COC(=O)/C=C/c1ccc(N=Cc2ccc(OC)cc2)cc1`, for which the Potency entry in assay [1], in assay [2], in [4], in [7], in assay [5] and in assay [6] was “inactive” in each case.

For `CC(C)(c1cc(Br)c(OCC(Br)CBr)c(Br)c1)c1cc(Br)c(OCC(Br)CBr)c(Br)c1` (configuration not stated), the Potency entry in [1], in [2], in assay [3], in assay [4], in assay [7] and in assay [5] was “inactive” in each case. In addition, in [6], the Potency result is “inactive”.

Turning to `CC(C(=O)O)c1ccc2c(c1)[nH]c1ccc(Cl)cc12` (configuration not stated), the Potency entry in [1], in [8], in assay [9], in assay [4], in assay [7] and in assay [5] was “inactive” throughout. Besides, in [6], the Potency result is “inactive”.

As to `Cc1c(C)c2c(c(C)c1OC(=O)c1cccnc1)CC[C@@](C)(CCC[C@H](C)CCC[C@H](C)CCCC(C)C)O2`, the Potency result in assay [1], in assay [8], in [9], in assay [3], in assay [4] and in assay [7] was “inactive” throughout. In addition, the Potency result in [5] and in [6] was “inactive” throughout.

Regarding `C#C[C@]1(O)CC[C@H]2[C@@H]3[C@H](C)CC4=C(CCC(=O)C4)[C@H]3CC[C@@]21C`, the Potency result in assay [1], in assay [8], in [9], in assay [3], in [4] and in assay [7] was “inactive” throughout. In addition, the Potency entry in [5] and in [6] was “inactive” each time.

`CC(=O)Oc1cc2c(s1)CCN(C(C(=O)C1CC1)c1ccccc1F)C2` (configuration not stated): the Potency result in assay [1], in assay [8], in assay [9], in assay [3], in [4] and in assay [5] was “inactive” each time. The Potency result in assay [6] was “inactive”.

On to `CC[N+](CC)(CC)CCOC(=O)C(C1CCCC1)C1CCCC1`, for which the Potency entry in assay [1], in assay [3], in assay [4], in assay [7], in [5] and in [6] was “inactive” throughout. Moreover, the PLD induction in assay [9] was 0.0817% [at 7.66 µM] (inactive).

Regarding `C#C[C@]1(OC(C)=O)CC[C@H]2[C@@H]3CCC4=C[C@@H](OC(C)=O)CC[C@@H]4[C@H]3CC[C@@]21C`, the Potency entry in [1], in assay [3], in assay [4], in assay [7], in assay [5] and in [6] was “inactive” each time. Further, the Potency in assay [9] is 10 µM (active).

Turning to `COc1ccc(-c2coc3cc(O)ccc3c2=O)cc1`, the Potency entry in [1], in assay [8], in assay [4], in assay [7] and in assay [5] was “inactive” in each case. The Potency was 1.54 µM (active) in [3] and 9.69 µM (active) in [6].

`C[C@H]1NCc2cc(-c3ccc4c(=O)c(C(=O)O)cn(C5CC5)c4c3OC(F)F)ccc21`: the activity change, negative = cytotoxicity in assay [1] is -0.503% [at 19 µM] (inactive); in assay [4] it was 0.0413% [at 19 µM] (inactive). Moreover, in [8], the activity change, negative = inhibition was -8.57% [at 19 µM] (inactive). Further, in [9], the Potency result is “inactive”. In addition, the viability change, negative = cytotoxic in assay [7] was 2.18% [at 19 µM] (inactive); in assay [5] it was -2.69% [at 19 µM] (inactive). The activity change in assay [6] was -0.818% [at 18.9 µM, stronger effect = higher value] (inactive).

For `OC[C@H]1O[C@H](O[C@H]2O[C@H](CO)[C@@H](O)[C@H](O)[C@H]2O)[C@H](O)[C@@H](O)[C@@H]1O`, the Potency result in assay [1], in assay [10], in assay [3], in assay [4], in assay [7] and in assay [5] was “inactive” throughout. Moreover, the Potency entry in [6] is “inactive”.

For `COC(C)=O`, the Potency result in assay [1], in assay [8], in assay [9], in assay [4], in [5] and in [6] was “inactive” each time.

For `CN(C)[C@@H](CCOc1cccc2ccccc12)c1ccccc1`, the Potency result in assay [1], in assay [8], in assay [3], in assay [4] and in assay [6] was “inactive” each time. The Potency in assay [10] is 26.6 µM (active).

As to `CCCC(=O)OCOC(=O)C1=C(C)NC(C)=C(C(=O)OC)C1c1cccc(Cl)c1Cl` (configuration not stated), the Potency result in assay [1], in assay [8], in assay [3], in assay [4], in assay [7] and in assay [5] was “inactive” each time. Also, in assay [6], the Potency result was “inactive”.

In the case of `C#C[C@]1(OC(C)=O)CC[C@H]2[C@@H]3CCC4=C/C(=N/O)CC[C@@H]4[C@H]3CC[C@@]21CC`, the Potency entry in assay [1], in [8], in [9], in [4], in assay [7] and in [5] was “inactive” each time. Further, in assay [6], the Potency entry was “inactive”.

In the case of `CCCCCCCCCCC[C@@H](C[C@@H]1OC(=O)[C@H]1CCCCCC)OC(=O)[C@H](CC(C)C)NC=O`, the Potency entry in assay [1], in assay [9], in assay [3], in assay [4], in assay [7] and in assay [5] was “inactive” throughout. For the same molecule, the Potency entry in [6] is “inactive”.

For `CC(C)OC(=O)C(O)(CC(=O)O)CC(=O)O`, the Potency result in assay [1], in [10], in [8], in assay [3], in assay [4] and in assay [7] was “inactive” throughout. Also, the Potency entry in assay [5] and in assay [6] was “inactive” throughout.

As for `O=C(c1ccc(O)c(O)c1)c1ccc(O)cc1O`, the Potency result in assay [1] and in assay [6] was “inactive” throughout. For the same molecule, the Potency in [8] was 61 µM (active).

Take `O=C(Oc1ccccc1)Oc1ccccc1`: the Potency entry in [1], in assay [8], in assay [3], in assay [4], in [7] and in assay [6] was “inactive” throughout.

In the case of `CCCCCCCCCCCCCCCC[N+](C)(C)CC`, the Potency entry in assay [1], in assay [9], in [3], in [4] and in assay [6] was “inactive” in each case. Besides, the Potency was 27.4 µM (active) and 26.6 µM (active) in [8]; 68.8 µM (active) in assay [7]; 54.6 µM (active) and inactive in [5].

Turning to `Cc1c(N)cccc1C(F)(F)F`, the Potency entry in [1], in assay [10], in assay [3], in assay [4], in assay [7] and in assay [5] was “inactive” throughout. Further, in assay [6], the Potency result was “inactive”.

Turning to `CCCCCc1ccc(Cl)cc1`, the Potency entry in [1], in assay [2], in [4], in assay [5] and in assay [6] was “inactive” each time.

For `CC1(C)[C@@H](O)CC[C@]2(C)[C@H]3C(=O)C=C4[C@@H]5C[C@@](C)(C(=O)O)CC[C@]5(C)CC[C@@]4(C)[C@]3(C)CC[C@@H]12`, the Potency entry in assay [1], in assay [10], in [8], in assay [9], in assay [4] and in [5] was “inactive” throughout. Further, the Potency entry in assay [6] was “inactive”.
